HCMV inh = human cytomegalovirus inhibition | HFF cells, HCMV-luciferase reporter, 72 h; stronger effect = lower value | activity change, negative = inhibition, % at 57.5 µM | actives 4.5% (n = 410,000); in the data active = activity change below about -60%; inconclusive = no clear call, values can overlap the other calls; inactive = above about -39%
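Inhibition of viral replication was scored as loss of reporter luminescence in HFFs infected with HCMV-luciferase (MOI 1 PFU/cell) for 72 h; compounds tested at 2 doses, normalized to buffer and Salinomycin controls.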
MARV entry inh = blocks Marburg virus binding to or entry into cells. Marburg virus pseudotyped entry inhibition, cell reporter. Potency, µM (top dose mostly 37.8 µM), without a hit: at the highest dose activity change, negative = inhibition, most hits filed as inhibitors. actives 1.8% (n = 300,000); calls by dose curve; tested in HEK293 cells; note: potency is the fitted concentration of half-maximal effect
Lassa entry inh = inhibitors of Lassa virus binding or cell entry. actives 1.2% (n = 300,000). Lassa virus pseudotype entry inhibition, cell reporter. Potency, µM (top dose mostly 37.9 µM), for the others: at the top dose activity change, negative = inhibition, usual class: inhibitors; calls by dose curve; tested in HEK293 cells; note: potency is the fitted concentration of half-maximal effect; nearly all actives have a fitted effect of over 50% in size
FMDV antiviral = foot and mouth disease virus antiviral activity; actives 1.2% (n = 410,000); Potency, µM (series often up to 57.9 µM), without a hit: at the top dose activity change, negative = inhibition, usual class: inhibitors; FMDV antiviral cell-based qHTS; calls by dose curve; tested in HEK293T cells; note: read-out not given here; potency is the fitted concentration of half-maximal effect; nearly all actives have a fitted effect of over 45% in size
Active calls of the source: *; ? = inconclusive; · = not tested or not shown; ! = not confirmed by another sample; [ ] = remark or other dose. Only some compounds are listed: those with a hit (about 6.2% of all), similar ones and a draw of the others. % is set by controls: 0 for no effect and ±100 for the full control effect.

SMILES | HCMV inh | MARV entry inh | Lassa entry inh | FMDV antiviral
CS(=O)(=O)c1ccc(C(=O)N2CCN(Cc3ccccc3)CC2)cc1 | ? | 20%[46.1 µM] | -9% | -10%
Cc1ccc(C(=S)N2CCN(Cc3ccccc3)CC2)cc1 | -30 | 5%[46.1 µM] | ? | -27%
c1ccc2c(c1)CCN(c1nc3cc4c(cc3s1)OCCO4)C2 | -90* | ? | 4.6µM* | 7.9µM*
CCN(CC)C(=O)c1cccc(-c2csc(C(C)(O)c3ccc(OC)cc3)n2)c1 (configuration not stated) | ? | · | · | -29%
CC1CCCCN1Cc1c(O)ccc2c(=O)c(-c3ccccc3)coc12 (configuration not stated) | -69*! | ? | -5% | 8%
COc1ccc(C2CC(=O)Oc3cc4c(cc32)OCO4)cc1 (configuration not stated) | 12 | · | · | -15%
Cc1ccc(S(=O)(=O)c2c(N)n(/N=C/c3ccco3)c3nc4ccccc4nc23)cc1C | ? | 7.1µM* | -25% | 7%
O=C(O)c1cc(N/N=C/c2ccc3c(c2)OCCO3)ccc1Cl | 163 | ? | 1.6µM* | 2.5µM*
c1ccc(-c2nn(-c3ccccc3)[n+](-c3ccccc3)n2)cc1 | -95* | ? | -26% | ?
CCc1nnc(NC(=O)CSc2ccc(-c3nc4ccccc4[nH]3)cn2)s1 | -94* | 25% | ? | ·
CCn1c(C(=O)N2CCc3ccccc3C2)cc2sccc21 | ? | · | · | -6%
CCNC(=O)C1CCCN(Cc2ccc(OCc3ccccc3)cc2)CC1 (configuration not stated) | -64* | · | · | 6%
CCN1/C(=C\c2ccc3cc(C)ccc3[n+]2CC)Sc2cc(C)c(C)cc21 | -97* | ? | · | ?
COc1ccc(-c2noc(CCCCC(=O)N3CCN(c4cc(C)ccc4C)CC3)n2)cc1 | -96* | · | · | ?
COC(=O)C1CC23C=CCN4CCC5(c6ccccc6NC15C2C)C43 (configuration not stated) | -84* | ? | ? | -2%
CCOc1ccc(C(=O)N/N=C(\c2ccccc2)c2ccccn2)cc1 | -99* | ? | 7.1µM* | 0%
Cc1ccc(Sc2ccc(N3CCCC(C(=O)Nc4ccc(Br)cc4)C3)nn2)cc1 (configuration not stated) | -24 | -20%[46.1 µM] | 1.1µM* | 3%
CCCNC(=O)N1CCC(c2nc3ccccc3s2)CC1 | -75* | · | · | -7%
CCOC(=O)c1c(C)[nH]c(C)c1S(=O)(=O)N1CCCC(C(=O)N2CCN(c3cccc(C)c3C)CC2)C1 (configuration not stated) | 13 | · | 11µM* | 1%
COc1ccc(C(=O)NC(=S)Nc2ccc(CN3CCOCC3)cc2)cc1Br | -64* | · | · | ?
COc1ccc(C2CC(=O)C(C=NCCN3CCOCC3)=C(O)C2)cc1 (configuration not stated) | 26 | 12% | -5% | -30%
COCCn1c(-c2ccc(OC)cc2)cnc1SCC(=O)Nc1cc(C)on1 | -86* | ? | -11% | ?
Cc1cc(C(=O)COc2ccccc2C(N)=O)c(C)n1CC1CCCO1 (configuration not stated) | -62* | ? | -13% | 28µM*
Cc1noc(C)c1S(=O)(=O)N(CC(=O)Nc1ccc(C(F)(F)F)cc1)c1ccc(C(C)C)cc1 | -8 | ? | 10%[46.1 µM] | ?
COc1ccc(CN2C(=O)CSCC2=O)cc1OC | -8 | · | · | -12%
SMILES | HCMV inh | MARV entry inh | Lassa entry inh | FMDV antiviral
OC(CNCCc1ccc(C(F)(F)F)cc1)COc1ccc2ccccc2c1 (configuration not stated) | -34 | ? | 16µM* | -22%
CC(=O)NCC1(c2ccccc2)CCN(CC2COc3ccccc3O2)CC1 (configuration not stated) | -2 | · | · | -13%
CC(=O)Nc1cccc(C(=O)/C=C/c2ccc[nH]2)c1 | 28 | · | · | 57%
Cc1cc(C(=O)COC(=O)c2ccc(O)cc2)c(C)n1-c1ccccc1F | -17 | ? | ? | 4%
CC(C)C(=O)NC(c1ccccc1)c1cc([N+](=O)[O-])c2cccnc2c1O (configuration not stated) | -1 | ? | ? | 0%
O=C1CCCc2oc3ccc(NS(=O)(=O)c4cccc5cccnc45)cc3c21 | ? | ? | -1% | -29%
COc1ccc(C(c2nnnn2-c2c(C)cccc2C)N2CCC(n3c(=O)[nH]c4ccccc43)CC2)cc1 (configuration not stated) | -69* | · | · | ?
O=C(NCc1ccccc1)C(c1ccncc1)n1c(=O)c(-c2ccco2)nc2ccccc21 (configuration not stated) | 72 | · | · | 0%
O=C1CCC[C@H]2[C@@H](Cc3ccccc3)[C@@H](NS(=O)(=O)c3ccc(Cl)cc3)CC[C@]23CCCN13 | -92* | · | · | ·
Cn1nnnc1SCc1nnc(-c2ccccc2Br)o1 | 42 | ? | 10% | 37%
Cc1nn(C)c(C)c1CN(C)C(=O)C1(C)CC1(Br)Br (configuration not stated) | -2 | -16% | 14% | -16%
CC(=O)[C@@]1(O)[C@H](O)CC2C3CCC4CC(O)CC[C@]4(C)C3CC[C@@]21C (some centres not stated) | · | · | · | -5%
COc1ccc([C@@H]2[C@@H]3C(=O)N(C(C)(C)C)C(=O)[C@@H]3[C@]3(C)C(=O)N(c4ccc(C(F)(F)F)cc4)C(=O)N23)cc1 | -12 | · | · | 18%
Cc1c(C(C)C)c(=O)n(-c2ccc(S(=O)(=O)NCc3ccccc3)cc2)n1C | -85* | ? | 2µM* | ?
NC(=O)Cn1nc2sc3ccccc3n2c(=O)c1=O | -7 | · | · | ·
COc1ccc(Cl)cc1NC(=O)CN1CCc2ccccc2C1 | -75* | · | · | -14%
Cc1ccc(S(=O)(=O)N2CCN(c3ncccn3)CC2)cc1C | 4 | ? | -17%[46.1 µM] | -19%
CCNC(=S)Nc1ccc2c(c1)c(=O)n(C)n2Cc1cccc(C(F)(F)F)c1 | -7 | · | · | -14%
CC1(C)CC(=O)C(C(C2=C(O)CC(C)(C)CC2=O)c2ccc(Cl)c([N+](=O)[O-])c2)C(=O)C1 (configuration not stated) | -17 | -12% | -1% | -12%
Cc1ccc(N2CCCn3c2nc2c3c(=O)n(CC(=O)OCc3ccccc3)c(=O)n2C)cc1C | · | 6% | · | ·
CCOc1ncccc1C(=O)N1CCCSC1=Nc1ccccc1OC | 10 | 13%[46.1 µM] | -10%[46.1 µM] | 27%
Cc1ccc(NC2CCCN(C(=O)c3cn4cccc(C)c4n3)C2)cc1C (configuration not stated) | ? | 3% | 2% | -11%
CC1=C(C)C(=O)C(CCCCC#CCCCC#CCO)=C(C)C1=O | · | ? | 21µM* | 22µM*
Cc1c2c(cc3c1[nH]c1ccccc13)C=NCC2 | 3 | ? | 8%[46.1 µM] | -6%
CCOc1ccc(C(C(=O)NCC2CCCO2)N(Cc2cccc(OC)c2)C(=O)c2snc(C(N)=O)c2N)cc1 (configuration not stated) | 15 | ? | · | 3%
CC(=O)/C=C/c1ccc2ccccc2n1 | -84* | ? | ? | ?
O=c1c2ccccc2c(-c2ccc(Cl)cc2)nn1-c1ccccc1 | -63* | -2% | -2% | -28%
CCOC(=O)CSc1snnc1C | -7 | -16% | 29% | -10%
CCn1nc(C)c(CNC(=O)c2cc(COc3ccc(C)nc3)on2)c1C | -24 | ? | ? | ?

Source: PubChem BioAssay (National Center for Advancing Translational Sciences (NCATS))
